This is a sample that favours compounds with a hit; in the whole collection about 3.6% have one here.
D1 antagonist: antagonists of human D1 dopamine receptor; P21728; HEK293 TREx D1 cells, calcium flux, dopamine EC80; stronger effect = lower value; activity change, negative = inhibition, % at 10 µM; 360,000 compounds, 3.2% hits; AID 504652; in the data active = activity change below about -30%
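HEK293 T-REx cells expressing inducible, force-coupled D1 receptor; no-wash Ca dye, 30–90 min RT. Cmpd → 180 s read at 1 Hz → EC80 DA → 180 s read.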
TRHR enhancer-1: TRH receptor (human) allosteric enhancement | P34981 | TRHR cells, fluo-8 calcium fluorescence, EC20 TRH enhancement | enhancement, % at 2 µM | 360,000 compounds, 0.66% hits; in the data active = enhancement above about 30%
Target sequence (P34981 whole entry, looked up): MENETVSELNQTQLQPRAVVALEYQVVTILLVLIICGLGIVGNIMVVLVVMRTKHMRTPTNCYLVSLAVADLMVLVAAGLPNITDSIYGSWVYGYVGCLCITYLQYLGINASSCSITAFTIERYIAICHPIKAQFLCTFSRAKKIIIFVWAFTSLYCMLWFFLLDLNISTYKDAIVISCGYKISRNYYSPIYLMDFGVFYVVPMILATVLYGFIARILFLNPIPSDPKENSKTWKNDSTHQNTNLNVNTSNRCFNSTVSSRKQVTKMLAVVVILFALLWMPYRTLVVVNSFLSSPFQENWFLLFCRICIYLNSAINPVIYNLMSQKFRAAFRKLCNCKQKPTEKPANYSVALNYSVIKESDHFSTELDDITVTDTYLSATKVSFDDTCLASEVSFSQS
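Enhancer read-out: after compound pinning and an initial kinetic agonist-mode read, an EC20 of TRH (10 nM final) was injected and fluo-8 calcium signal (Ex 480/Em 530) followed at 1 s/cycle for 100 cycles in TRHR-expressing cells.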
TRHR agonist-1: TRH receptor (human) agonism; P34981; TRHR cells, calcium flux fluo-8, FDSS agonist mode; activation, % at 2 µM; 360,000 compounds, 0.18% hits; AID 493084; in the data active = activation above about 30%
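Read-out: compound-evoked intracellular calcium rise in TRHR cells, fluo-8 dye, kinetic FDSS fluorescence at 1 s/cycle following a 10-cycle baseline. Cells cultured overnight before dye loading (30 min–1.5 h, RT).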
LDHA inh: inhibitors of human lactate dehydrogenase A | P00338 | purified LDHA, NADH/diaphorase-resazurin fluorescence; stronger effect = lower value | 480,000 compounds, 0.15% hits | activity change, % (values are at about 110 or 230 µM); in the data active = activity change below about -30%; inconclusive = mostly about -25% to -30%
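Human LDH5 at 2 nM final in Tris HCl pH 7.4 with 0.06 mM NADH and 0.2 mM pyruvate, reacted 5 minutes at room temperature. Remaining NADH coupled via diaphorase/resazurin; resorufin fluorescence read at 0 and 20 minutes, normalized to enzyme-free and DMSO wells.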
D1 PAM: potentiators of human D1 dopamine receptor. HEK293 TREx D1 cells, calcium flux, dopamine EC20 potentiation. potentiation, % at 10 µM. 360,000 compounds, 0.036% hits. AID 504651; in the data active = potentiation above about 30%
D1 ag: activates the human D1 dopamine receptor; P21728; HEK293 T-REx D1 cells, calcium flux, agonist mode; activation, % at 2 µM; 360,000 compounds, 1% hits; in the data active = activation above about 30%
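Agonism was scored from calcium flux recorded over 180 s (1 read/s) after pintool compound addition, following a 10-cycle baseline. Cells were inducible force-coupled HEK293 TREx D1, plated overnight at 30 C and loaded with no-wash calcium dye.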
TRHR enhancer-2: confirmation of human TRH receptor allosteric enhancers; shares compounds with TRHR enhancer-1; TRH receptor cell assay, enhancer confirmation qHTS; activity change, negative = inhibition, % at 46.1 µM; 970 tested, under 10 active; AID 493076;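 note: compound effect scored on response to added TRH at EC20 of 10 nM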
TRHR agonist-2: confirmation of human TRH receptor agonists | shares compounds with TRHR enhancer-1 | TRHR-expressing cells, agonist activation read-out | Potency, µM (top dose mostly 46.1 µM), usual class: activators | 970 compounds, 8% hits; note: nearly all actives have a fitted effect of over 75% in size
A number is an active result; – = inactive; ? = inconclusive; · = no result given. Unless noted, calls come from the whole dose curve; as a rule, active = well fitted curve in the direction sought with a large enough effect; inconclusive = small, poorly fitted or top-dose-only effect, or another doubt; inactive = no such curve, though single readings can be large; an effect the other way counts as inactive or inconclusive.

SMILES	D1 antagonist	TRHR enhancer-1	TRHR agonist-1	LDHA inh	D1 PAM	D1 ag	TRHR enhancer-2	TRHR agonist-2
O=S(=O)(NC1CCCCC1N1CCN(c2ccccc2F)CC1)c1ccc(Cl)cc1 (stereo not drawn)	–	–	33	–	–	–	–	?
CC1(C)Oc2ccc(C(=O)NC3CCCCC3)cc2N(CC#N)C1=O	–	46	–	–	–	–	–	–
CCc1ccc(S(=O)(=O)N(C(=O)c2ccncc2)c2ccc3oc(C)c(C(=O)OC)c3c2)cc1	–	–	–	–	–	–	·	·
CS(=O)(=O)c1ccc(C(=O)NCc2ccc(F)cc2)cc1	–	60	–	–	–	–	–	–
N#Cc1ccc(Sc2ccccn2)c([N+](=O)[O-])c1	-59.9	–	–	–	–	–	·	·
Cc1cccc2c1N(C(=O)c1cccc3ncccc13)CCC2	·	·	·	–	·	·	·	·
COC(=O)COc1ccc2c(=O)c(Oc3ccccc3Br)c(C)oc2c1	·	·	·	–	·	·	·	·
CN(C)CCCNc1oc(-c2ccccc2Cl)nc1S(=O)(=O)c1ccc(F)cc1	–	57	–	–	–	–	?	?
CN1CCN(c2ccc(S(=O)(=O)N3CCCCC3)cc2N)CC1	–	60	–	–	–	–	–	–
Cn1c(-n2cccc2)c(-c2c(-c3cccc4ccccc34)[nH]c3c2c(=O)[nH]c(=O)n3C)c(=O)[nH]c1=O	·	·	·	–	·	·	·	·
Cc1cc(=O)[nH]c(SCC(=O)N2CCc3ccccc3C2)n1	–	–	–	–	–	–	?	–
CC/C(=N/Nc1ccc(Cl)cc1)c1cnnc(SC)n1	–	–	–	–	–	–	·	·
O=C(Cc1cccs1)N=Nc1c(O)[nH]c2ccccc12	–	43	–	–	–	–	–	–
CC1CN(C(=S)Nc2ccc(F)cc2F)CC(C)O1 (stereo not drawn)	–	–	–	–	–	–	·	·
Cc1c(NC(=S)NC(=O)c2cccc3ccccc23)cccc1C(=O)O	–	65.2	–	–	–	–	–	–
Cc1c(Nc2nc(-c3cccc([N+](=O)[O-])c3)cs2)c(=O)n(-c2ccccc2)n1C	–	48	–	–	–	–	–	–
CN1CCC(N(C)S(=O)(=O)c2ccc(NC(=O)COc3ccc(F)cc3Cl)cc2)CC1	–	–	–	–	–	–	·	·
O=C(CCCn1c(=S)[nH]c2cc3c(cc2c1=O)OCO3)NCc1ccccc1Cl	–	46	–	–	–	–	–	–
CCCNC(=O)C(C)NC(=O)CN(C)Cc1ccc(C(F)(F)F)cc1 (stereo not drawn)	·	·	·	–	·	·	·	·
O=C(C1=NN(c2ccccc2)C2C(=O)N(c3ccccc3)C(=O)C12)c1ccccc1 (stereo not drawn)	-32	–	33	–	–	324	?	18µM
O=C(NCc1cccs1)c1cccnc1C(=O)O	–	–	51	–	–	–	–	–
O=C(NC1CCN(Cc2ccccc2)CC1)c1ccc(Cn2c(=S)[nH]c3ccc(N4CCOCC4)cc3c2=O)cc1	–	–	–	–	–	–	·	·
CN(c1ccc(C(=O)N2CCN(c3ccc(F)cc3)CC2)cc1)S(C)(=O)=O	–	56	–	–	–	–	–	–
O=c1c2ccccc2c(-c2ccccc2)nn1-c1cc(N2CCNCC2)ccc1[N+](=O)[O-]	·	·	·	–	·	·	·	·
Cc1cc(OCCCCNC(C)C)cc(C(C)C)c1	–	42	–	–	–	–	–	–
SMILES	D1 antagonist	TRHR enhancer-1	TRHR agonist-1	LDHA inh	D1 PAM	D1 ag	TRHR enhancer-2	TRHR agonist-2
Cc1cc(C(=O)N2CCCC(N3CCN(c4cccc(Cl)c4)CC3)C2)n(C)n1 (stereo not drawn)	–	–	–	–	–	–	·	·
CN(C)Cc1c(O)ccc2c1O/C(=C\C=C\c1ccccc1)C2=O	–	–	–	–	–	45	–	18µM
COc1ccc(C2/C(=C(\O)c3ccc4c(c3)OCCO4)C(=O)C(=O)N2c2nc(C)c(C(C)=O)s2)cc1 (stereo not drawn)	–	41	–	–	–	–	–	–
CCSc1nc2c([nH]c3ccccc32)c(=O)n1CC	–	–	–	–	–	–	·	·
CCOCCCNC(=O)c1cc(-c2ccncc2)nc2ccccc12	·	·	·	–	·	·	·	·
CCc1cc(C(=O)Nc2sc(C)c(CC)c2C#N)no1	–	–	–	–	–	–	·	·
Cc1cccc(C)c1NC(=O)CNC(=O)c1ccncc1	–	–	–	–	–	–	·	·
CCN(C(=O)C1CCN(c2oc(-c3ccco3)nc2C#N)CC1)c1ccccc1C	·	·	·	–	·	·	·	·
CCOC(=O)c1ccccc1NC(=O)N1CCc2c(sc(C)c2CC)C1c1ccccc1 (stereo not drawn)	–	–	–	–	–	–	·	·
Cn1nc(C(=O)Nc2nc3ccc(S(C)(=O)=O)cc3s2)ccc1=O	·	45	–	–	–	–	–	–
O=C(Cc1ccccc1)Nc1cccc([N+](=O)[O-])c1	–	–	–	–	–	–	·	·
COc1c(C)cc(C(=O)C2CCCN(C(=O)CCc3scnc3C)C2)cc1C (stereo not drawn)	–	53	–	–	–	–	–	–
Cc1ccc(OCC(=O)NNC(=S)NC(=O)C2CC2)c(C)c1	–	–	–	·	–	–	·	·
COc1ccccc1/C=C(\C#N)C(=O)Nc1cccc(C(F)(F)F)c1	·	·	·	–	·	·	·	·
CC(NS(C)(=O)=O)C(c1cccs1)N1CCN(c2ccccc2F)CC1 (stereo not drawn)	·	·	·	–	·	·	·	·
O=C(COc1ccc(Cl)cc1)NCc1nnc(SCC(=O)Nc2ccccc2F)o1	–	44	–	–	–	–	–	–
O=C(OCC(=O)N1CCN(c2ccccc2)CC1)c1ccc2ccccc2n1	–	41	–	–	–	–	–	–
Cc1cc(C)c(NC(=O)c2cc3c(s2)CCCCC3)c(C)c1	·	·	·	–	·	·	·	·
CN(c1ccccc1)S(=O)(=O)c1cccc(NC(=O)COC(=O)c2cc(=O)c3ccccc3o2)c1	·	·	·	–	·	·	·	·
CC1Cc2cc(/C(O)=C3/C(=O)C(=O)N(CCN4CCOCC4)C3c3ccc(N(C)C)cc3)ccc2O1 (stereo not drawn)	–	41.9	–	–	–	–	–	–
COc1ccc(OCCOCCOc2ccc(C)cc2[N+](=O)[O-])cc1	–	–	–	–	–	–	·	·
CCN(CC)C(=S)SCC(=O)NC(Cc1ccccc1)C(C)=O (stereo not drawn)	·	·	·	–	·	·	·	·
Cc1ccc2c(c1)c(Sc1ccccc1)c(CC(=O)O)n2C	–	–	99	–	–	–	–	–
